Test results taken from PubChem BioAssay.
The source made the active and inactive calls.

Experiments:
[1] = test system: PRMT1 (protein arginine N-methyltransferase 1); assay: PRMT1 binders on small-molecule microarrays, primary screen, biochemical, small-molecule microarray, 635 nm fluorescence (AID 1088); settings: small-molecule microarray binding, higher = more signal;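 further: binding of Prmt1 protein to compounds spotted on small-molecule microarray slides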
[2] = yeast growth modulation, basal conditions, primary screen, YJM789 clinical isolate, OD600, 24 h (AID 1089);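 further: growth of clinical yeast isolate S. cerevisiae YJM 789 seeded 1000 cells per well; test concentration not given here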; settings: S. cerevisiae YJM789 growth, higher = more signal, called active from +8 up or from −8 down
[3] = fission yeast growth modulation, primary screen, strain 972, OD600, 24 h, no modulator (AID 1090);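 further: basal condition with compound alone and no growth modifier present; test concentration not given here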; settings: S. pombe 972 growth, higher = more signal, called active from +8 up or from −8 down
[4] = S. cerevisiae growth modulation with rapamycin, primary screen, strain BY4716, OD600, 96 h (AID 1091); settings: higher = more signal, called active from +8 up or from −8 down; further: test concentration not given here
[5] = molecular target: Torsin-1A-interacting protein 2 (Homo sapiens) (UniProt Q8NFQ8); assay: LULL1 binders on small-molecule microarray, primary screen, cell lysate, human LULL1 lysate, 635/667 nm fluorescence (AID 1092); settings: hLULL1 lysate binding, 635 nm fluorescence, higher = more signal;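 further: probe is lysate of COS7 cells overexpressing human LULL1; score merges per-feature 667 nm fluorescence with signal-to-noise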
[6] = E. coli growth modulation, two-sided OD650, primary screen, E. coli filamentation project, strain DRC41, 24 h (AID 1093); settings: OD650, 24 h, higher = more signal, called active from +8 up or from −8 down;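 further: MC1000 strain lacking acrAB efflux and sulA so SOS filamentation is blocked; test concentration not given here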
[7] = small-molecule microarray binders of probe aLefty2, primary screen, biochemical, biotinylated probe, 635/667 nm fluorescence (AID 1094); settings: higher = more signal;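 further: score merges spot fluorescence near 667 nm with spot signal-to-noise ratio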
[8] = test system: Noggin (protein binding on small-molecule microarray); assay: Noggin binders on small-molecule microarray, primary screen, biochemical, 635/667 nm fluorescence (AID 1095); settings: 635 nm fluorescence, higher = more signal;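 further: score merges 667 nm feature fluorescence with signal to noise over triplicate slides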
[9] = molecular target: Neurogenic locus notch homolog protein 3 (Homo sapiens) (UniProt Q9UM47); assay: NOTCH3 binders on small-molecule microarray, primary screen, biochemical, 635/667 nm fluorescence (AID 1096); settings: NOTCH3 binding, 635 nm fluorescence, higher = more signal
[10] = small-molecule microarray binders of probe aEGFR, primary screen, biochemical, biotinylated probe, 635/667 nm fluorescence (AID 1097); settings: higher = more signal;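 further: probe is a biotinylated anti-EGFR antibody binding compounds printed on slides; score combines fluorescence near 667 nm and signal to noise of each spot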

Chain of Torsin-1A-interacting protein 2 (Homo sapiens) (Q8NFQ8 whole entry, looked up): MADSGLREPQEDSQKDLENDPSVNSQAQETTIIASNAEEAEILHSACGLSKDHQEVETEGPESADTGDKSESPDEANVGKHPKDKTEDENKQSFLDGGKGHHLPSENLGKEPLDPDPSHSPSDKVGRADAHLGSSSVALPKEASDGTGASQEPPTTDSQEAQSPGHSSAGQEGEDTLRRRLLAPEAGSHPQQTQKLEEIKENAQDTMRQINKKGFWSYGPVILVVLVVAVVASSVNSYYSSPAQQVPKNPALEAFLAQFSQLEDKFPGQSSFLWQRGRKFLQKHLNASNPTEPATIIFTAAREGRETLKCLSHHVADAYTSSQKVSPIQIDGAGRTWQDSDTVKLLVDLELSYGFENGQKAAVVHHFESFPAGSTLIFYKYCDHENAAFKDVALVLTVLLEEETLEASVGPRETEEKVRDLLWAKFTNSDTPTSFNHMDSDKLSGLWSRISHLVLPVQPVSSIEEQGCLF
Chain of Neurogenic locus notch homolog protein 3 (Homo sapiens) (Q9UM47 whole entry, looked up): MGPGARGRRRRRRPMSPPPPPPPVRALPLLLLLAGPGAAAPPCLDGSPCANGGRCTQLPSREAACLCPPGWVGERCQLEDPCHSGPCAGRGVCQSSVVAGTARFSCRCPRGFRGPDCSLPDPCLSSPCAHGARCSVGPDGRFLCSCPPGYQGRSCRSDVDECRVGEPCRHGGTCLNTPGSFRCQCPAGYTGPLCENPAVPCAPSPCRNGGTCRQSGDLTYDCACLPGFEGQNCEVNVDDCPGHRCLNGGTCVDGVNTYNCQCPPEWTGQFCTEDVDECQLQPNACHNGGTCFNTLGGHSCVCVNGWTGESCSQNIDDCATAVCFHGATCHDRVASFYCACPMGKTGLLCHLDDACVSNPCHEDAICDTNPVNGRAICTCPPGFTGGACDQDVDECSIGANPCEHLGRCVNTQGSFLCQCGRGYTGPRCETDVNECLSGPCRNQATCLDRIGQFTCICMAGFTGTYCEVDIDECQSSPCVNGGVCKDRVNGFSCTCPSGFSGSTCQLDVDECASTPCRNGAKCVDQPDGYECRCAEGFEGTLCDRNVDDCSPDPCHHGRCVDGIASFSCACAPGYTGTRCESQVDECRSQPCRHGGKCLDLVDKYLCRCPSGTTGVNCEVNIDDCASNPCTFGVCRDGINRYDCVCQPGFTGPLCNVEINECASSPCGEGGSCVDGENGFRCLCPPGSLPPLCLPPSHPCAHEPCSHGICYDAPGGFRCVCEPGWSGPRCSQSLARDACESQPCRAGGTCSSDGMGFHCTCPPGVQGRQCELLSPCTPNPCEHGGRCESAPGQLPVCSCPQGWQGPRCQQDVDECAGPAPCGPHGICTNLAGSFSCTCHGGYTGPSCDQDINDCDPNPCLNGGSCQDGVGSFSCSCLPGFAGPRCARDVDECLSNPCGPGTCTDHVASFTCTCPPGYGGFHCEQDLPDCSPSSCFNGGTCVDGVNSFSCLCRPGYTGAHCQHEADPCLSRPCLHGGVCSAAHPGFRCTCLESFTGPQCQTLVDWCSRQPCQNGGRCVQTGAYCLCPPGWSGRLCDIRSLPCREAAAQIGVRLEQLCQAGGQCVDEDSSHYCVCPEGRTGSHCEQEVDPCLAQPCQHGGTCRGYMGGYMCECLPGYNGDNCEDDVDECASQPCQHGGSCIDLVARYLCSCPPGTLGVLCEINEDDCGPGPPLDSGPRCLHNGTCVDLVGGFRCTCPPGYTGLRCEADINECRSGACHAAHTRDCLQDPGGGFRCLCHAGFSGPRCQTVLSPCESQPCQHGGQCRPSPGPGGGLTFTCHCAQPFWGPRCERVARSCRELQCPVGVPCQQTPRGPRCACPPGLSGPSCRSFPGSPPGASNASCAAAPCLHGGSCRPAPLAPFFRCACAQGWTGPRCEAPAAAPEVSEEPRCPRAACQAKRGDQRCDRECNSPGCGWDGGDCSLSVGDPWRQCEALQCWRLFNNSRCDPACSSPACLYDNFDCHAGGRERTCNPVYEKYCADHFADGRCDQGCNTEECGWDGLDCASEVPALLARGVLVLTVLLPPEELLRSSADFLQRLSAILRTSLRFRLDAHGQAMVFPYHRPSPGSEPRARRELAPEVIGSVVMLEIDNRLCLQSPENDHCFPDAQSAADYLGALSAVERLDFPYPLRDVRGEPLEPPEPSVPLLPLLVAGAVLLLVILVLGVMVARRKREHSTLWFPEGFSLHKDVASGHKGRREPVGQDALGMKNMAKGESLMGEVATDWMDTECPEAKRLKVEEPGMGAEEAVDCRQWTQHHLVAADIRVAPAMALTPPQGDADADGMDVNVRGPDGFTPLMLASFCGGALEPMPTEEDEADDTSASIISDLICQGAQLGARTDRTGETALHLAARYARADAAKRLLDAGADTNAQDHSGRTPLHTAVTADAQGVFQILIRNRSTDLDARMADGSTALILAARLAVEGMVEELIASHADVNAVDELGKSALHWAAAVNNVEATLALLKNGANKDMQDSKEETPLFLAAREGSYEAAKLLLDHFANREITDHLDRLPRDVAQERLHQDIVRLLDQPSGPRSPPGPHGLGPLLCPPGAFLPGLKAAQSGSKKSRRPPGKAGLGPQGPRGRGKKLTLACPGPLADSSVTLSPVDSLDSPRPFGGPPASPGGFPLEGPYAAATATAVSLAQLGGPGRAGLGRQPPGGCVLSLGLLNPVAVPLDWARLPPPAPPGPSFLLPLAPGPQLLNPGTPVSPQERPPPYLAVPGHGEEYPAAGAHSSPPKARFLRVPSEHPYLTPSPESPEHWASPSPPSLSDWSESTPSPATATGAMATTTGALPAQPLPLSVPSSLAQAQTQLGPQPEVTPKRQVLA

Row | SMILES | composite z-score [1] | z-score [2] | z-score [3] | z-score [4] | composite z-score [5] | z-score [6] | composite z-score [7] | composite z-score [8] | composite z-score [9] | composite z-score [10]
1 | COc1ccc(C(=O)Nc2cccc(CN3C(=O)[C@]4(O[C@H](CCn5cc(CCO)nn5)[C@@H]([Si](C)(C)c5ccc(OC)cc5)[C@@H]4C)c4ccccc43)c2)cc1 | 1.06 | 0.901 (inactive) | -14.9 (active) | 1.15 (inactive) | 1.2 | 0.506 (inactive) | 0.143 | 0.367 | 0.556 | 0.0848
2 | COCCOC(=O)N1C(=O)[C@@]2(c3cc(C#CC4=CCCCC4)ccc31)[C@H](c1ccc(OCCO)cc1)N1[C@H](c3ccccc3)[C@H](c3ccccc3)OC(=O)[C@H]1[C@@H]2C(=O)N1CCc2cc(OC)c(OC)cc2C1 | 1.55 | 2.47 (inactive) | 0.535 (inactive) | 4.01 (inactive) | 1.94 | 1.96 (inactive) | 0.034 | 0.921 | 1.06 | 0.119
3 | [N-]=[N+]=Nc1ccccc1C[C@@]1(C(=O)N2CCCCC2)N=C(c2ccc(OCCCO)cc2)O[C@@H]1c1ccccc1N=[N+]=[N-] | 0.919 | -1.16 (inactive) | 0.123 (inactive) | 1.18 (inactive) | 2.45 | 0.799 (inactive) | 0.605 | 0.169 | 0.884 | 0.29
4 | O=C1O[C@H](c2ccccc2)[C@H](c2ccccc2)N2[C@H]1[C@@H](C(=O)NC[C@H](O)c1ccccc1)[C@]1(C(=O)Nc3ccc(C#CC4=CCCCC4)cc31)[C@H]2c1ccccc1OCCO | 1.43 | 2.2 (inactive) | -0.874 (inactive) | 2.64 (inactive) | 1.64 | -0.0991 (inactive) | 0.107 | 0.545 | 0.786 | 0.032
5 | Cc1ccc([C@H]2C(C(=O)O)=CCN2S(=O)(=O)c2ccc(C)cc2)cc1 | 0.472 | -0.76 (inactive) | 0.366 (inactive) | -0.18 (inactive) | 2.82 | -0.264 (inactive) | 0.228 | 0.11 | 0.189 | -0.0828
